Laboratory results: PubChem BioAssay (NCI)
Compounds without any hit were thinned out: in the full panel of roughly 79,000, 15% have a hit. Activity calls are given as the source filed them. Rule as the data show it: active = growth inhibition above about 70%; inactive = the rest.

How the values were obtained:
[1] = NCI Yeast Anticancer Drug Screen. Data for the rad52 strain (AID 147);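 also: 0% = growth of vehicle-treated control cultures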; settings: S. cerevisiae rad52 mutant growth inhibition, hits give high values
In short: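 Read-out: growth inhibition versus vehicle-treated controls. Cells were a DNA repair-deficient yeast strain treated with compounds.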

[2] = NCI Yeast Anticancer Drug Screen. Data for the wt1 strain (AID 149);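 also: 0% = growth of vehicle-treated wt1 cultures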; settings: S. cerevisiae wt1 strain (SPY 50644) growth inhibition, hits give high values
In short: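 Compounds are added to wt1 yeast cultures. Growth is then measured. Inhibition is expressed relative to vehicle-treated controls.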

[3] = NCI Yeast Anticancer Drug Screen. Data for the rad50EPP+ strain (AID 151);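 also: 0% = growth of vehicle-treated control cultures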; settings: S. cerevisiae rad50 mutant strain, hits give high values
In short: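 Growth inhibition read against vehicle controls in rad50EPP+ yeast, a strain altered in DNA damage repair, after compound exposure.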

[4] = NCI Yeast Anticancer Drug Screen. Data for the mgt1 strain (AID 153); settings: S. cerevisiae mgt1 mutant growth inhibition, hits give high values
In short: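 mgt1 yeast grown with test compound; read-out is growth inhibition versus vehicle-treated cultures.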

[5] = NCI Yeast Anticancer Drug Screen. Data for the rad50 strain (AID 155);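 also: 0% = growth of vehicle-only cultures of the same strain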; settings: S. cerevisiae rad50 strain growth inhibition, hits give high values
In short: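 Inhibition values express reduced yeast growth in compound-treated cultures relative to vehicle-treated controls.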

[6] = NCI Yeast Anticancer Drug Screen. Data for the mec2-1 strain (AID 157); settings: S. cerevisiae mec2-1 strain, hits give high values
In short: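 Yeast mec2-1 mutant treated with compound. Readout: growth inhibition vs vehicle controls.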

[7] = NCI Yeast Anticancer Drug Screen. Data for the rad14 strain (AID 159);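 also: 0% = growth of vehicle-treated control cultures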; settings: S. cerevisiae rad14 strain growth inhibition, hits give high values
In short: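 A mutant yeast strain defective in DNA damage repair is treated with compound; inhibition of its growth is scored against untreated, vehicle-exposed cultures.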

[8] = NCI Yeast Anticancer Drug Screen. Data for the sgs1 mgt1 strain (AID 161);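 also: 0% = growth of cultures given vehicle only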; settings: S. cerevisiae sgs1 mgt1 strain, hits give high values
In short: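 Inhibition of yeast growth, normalised to vehicle-treated controls, is reported for a strain bearing genetic alterations in DNA damage repair.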

[9] = NCI Yeast Anticancer Drug Screen. Data for the CLN2oe strain (AID 163);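 also: 0% = growth of vehicle-only control cultures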; settings: S. cerevisiae CLN2oe strain, hits give high values
In short: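 Read-out: yeast growth inhibition, expressed relative to vehicle-only controls. The strain bears an engineered cell-cycle alteration.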

[10] = NCI Yeast Anticancer Drug Screen. Data for the cln2 rad14 strain (AID 165);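 also: 0% = growth equal to vehicle treated cultures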; settings: S. cerevisiae cln2 rad14 strain, hits give high values
In short: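 cln2 rad14 yeast strain; compound exposure; growth inhibition read vs vehicle controls.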

[11] = NCI Yeast Anticancer Drug Screen. Data for the bub3 strain (AID 167); settings: S. cerevisiae bub3 mutant strain, hits give high values
In short: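 Steps: expose the mutant yeast strain to compound; grow alongside vehicle-treated cultures; measure growth; express inhibition against the vehicle cultures.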

[12] = NCI Yeast Anticancer Drug Screen. Data for the wt2 strain (AID 169);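 also: 0% = growth of vehicle-treated yeast cultures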; settings: S. cerevisiae wt2 strain growth inhibition, hits give high values
In short: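 Read-out: growth inhibition versus vehicle-treated control cultures after compound exposure of the yeast strain.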

[13] = NCI Yeast Anticancer Drug Screen. Data for the mlh1 strain (AID 171);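 also: 0% = growth of vehicle-treated control cultures of the same strain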; settings: S. cerevisiae mlh1 strain growth inhibition, hits give high values
In short: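 Read-out: growth inhibition versus vehicle controls. Strain: engineered yeast with a defined DNA repair or cell cycle defect, compound-treated.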

[14] = NCI Yeast Anticancer Drug Screen. Data for the sgs1 strain (AID 173);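 also: 0% = growth of vehicle-only control cultures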; settings: S. cerevisiae sgs1 mutant, hits give high values
In short: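 Read-out: yeast growth inhibition relative to vehicle controls, following compound exposure of a strain with a defined DNA repair/cell cycle alteration.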

[15] = NCI Yeast Anticancer Drug Screen. Data for the mlh1 rad18 strain (AID 175); settings: S. cerevisiae mlh1 rad18 strain growth inhibition, hits give high values
In short: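 Yeast w/ defined DNA-repair lesions; compound exposure; growth vs vehicle controls → % inhibition.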

[16] = NCI Yeast Anticancer Drug Screen. Data for the rad18 strain (AID 177); settings: S. cerevisiae rad18 mutant growth inhibition, hits give high values
In short: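 Readout: growth inhibition vs vehicle controls. Cells: genetically altered yeast strain, DNA repair defect.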

[17] = at 5.0 µM (retest, dose inferred, filed as 0.5)
[18] = at 50.0 µM (retest, dose inferred, filed as 5.0)

Measured: growth inhibition

O=C(OCCN1CCCCCC1)C(c1ccsc1)C1CCCCC1 (stereo not drawn)
inactive: [1]; at 1.2 µM 15% | [1]; at 3.7 µM 14% | [1]; at 11.0 µM 50% | [1]; at 33.0 µM 57% | [1]; at 100.0 µM 50% | [2]; at 1.2 µM -67% | [2]; at 3.7 µM 13% | [2]; at 11.0 µM 16% | [2]; at 33.0 µM 19% | [2]; at 100.0 µM 19% | [3]; at 1.2 µM -1% | [3]; at 3.7 µM -1% | [3]; at 11.0 µM -1% | [3]; at 33.0 µM 0% | [3]; at 100.0 µM 2% | [4]; at 1.2 µM 8% | [4]; at 3.7 µM 21% | [4]; at 11.0 µM 34% | [4]; at 33.0 µM 36% | [4]; at 100.0 µM 37% | [5]; at 1.2 µM 11% | [5]; at 3.7 µM 17% | [5]; [17] 13% | [5]; at 11.0 µM 25% | [5]; at 33.0 µM 29% | [5]; [18] 39% | [5]; at 100.0 µM 46% | [6]; at 1.2 µM 3% | [6]; at 3.7 µM 10% | [6]; [17] -5% | [6]; at 11.0 µM 17% | [6]; at 33.0 µM 27% | [6]; [18] 13% | [6]; at 50.0 µM 33.4% | [6]; at 100.0 µM 32% | [7]; at 1.2 µM 35% | [7]; at 3.7 µM 36% | [7]; at 11.0 µM 40% | [7]; at 33.0 µM 43% | [7]; at 100.0 µM 52% | [8]; [17] 4% | [8]; [18] 55% | [9]; at 1.2 µM 10% | [9]; at 3.7 µM 32% | [9]; at 11.0 µM 51% | [9]; at 33.0 µM 57% | [10]; [18] 49% | [10]; at 50.0 µM 63.5% | [11]; at 1.2 µM 4% | [11]; at 3.7 µM 14% | [11]; [17] 61% | [11]; at 11.0 µM 37% | [11]; at 33.0 µM 58% | [12]; at 1.2 µM 6% | [12]; at 3.7 µM 17% | [12]; at 11.0 µM 22% | [12]; at 33.0 µM 39% | [13]; at 1.2 µM 8% | [13]; at 3.7 µM 21% | [13]; at 11.0 µM 24% | [13]; at 33.0 µM 29% | [13]; at 100.0 µM 35% | [14]; at 1.2 µM 17% | [14]; at 3.7 µM 29% | [14]; at 11.0 µM 34% | [14]; at 33.0 µM 31% | [14]; at 100.0 µM 40% | [15]; [17] 2% | [15]; [18] 33% | [16]; at 1.2 µM 7% | [16]; at 3.7 µM 18% | [16]; at 11.0 µM 34% | [16]; at 33.0 µM 34% | [16]; at 100.0 µM 43%
active: [5]; at 50.0 µM 81.9% | [8]; at 50.0 µM 84% | [9]; at 100.0 µM 72% | [10]; [17] 81% | [11]; [18] 88% | [11]; at 50.0 µM 83% | [11]; at 100.0 µM 79% | [12]; at 100.0 µM 72% | [15]; at 50.0 µM 79.4%
